# Marburg entry inh – qHTS for inhibitors of binding or entry into cells for Marburg Virus; Marburg virus pseudotyped entry inhibition, cell reporter; Potency, µM (series often up to 37.8 µM), for inactives: top-dose activity change, negative = inhibition, most hits filed as inhibitors; 300,000 tested, 1.8% active; AID 540276, 2011; calls by dose curve; tested in HEK293 cells; further: potency means the concentration at half of the fitted maximal effect
# Lassa entry inh – qHTS for Inhibitors of binding or entry into cells for Lassa Virus; 300,000 tested, 1.2% active; AID 540256, 2011; Lassa virus pseudotype entry inhibition, cell reporter; Potency, µM (series often up to 37.9 µM), without a hit: at the top dose activity change, negative = inhibition, most hits filed as inhibitors; calls by dose curve; tested in HEK293 cells; further: potency means the concentration at half of the fitted maximal effect; nearly all actives have a fitted effect of over 50% in size
# VACV Venus inh – qHTS for Stage-Specific Inhibitors of Vaccinia Orthopoxvirus: Venus Reporter Primary qHTS; Vaccinia virus Venus reporter expression, fluorescence; Potency, µM (highest dose often 36.5 µM), inactives show at the highest dose activity change, negative = inhibition, usual class: inhibitors; 330,000 tested, 0.46% active; AID 720580, 2013; calls by dose curve; tested in A549 cells; further: potency means the concentration at half of the fitted maximal effect; nearly all actives have a fitted effect of over 30% in size
# HCMV inh – qHTS Assay for inhibitors of the human cytomegalovirus (HCMV). HFF cells, HCMV-luciferase reporter, 72 h; hits give low values. activity change, negative = inhibition, % at 57.5 µM. 410,000 tested, 4.5% active. AID 1259415, 2018; in the data active means activity change below about -60%; inconclusive means no clear call, values can overlap the other calls; inactive means above about -39%
#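 Two compound doses tested in HFFs infected with HCMV-luciferase, MOI 1 PFU/cell, 72 h at 37C. Lysate luminescence read with OneGlo; data normalized against buffer-only and 10uM Salinomycin inhibitor controls.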
# VACV mCherry inh – qHTS for Stage-Specific Inhibitors of Vaccinia Orthopoxvirus: mCherry Reporter Primary qHTS; Vaccinia virus mCherry reporter infection, fluorescence; Potency, µM (series often up to 36.5 µM), for inactives: at the top dose activity change, negative = inhibition, hits mostly inhibitors; 310,000 tested, 0.63% active; calls by dose curve; tested in A549 cells; further: potency means the concentration at half of the fitted maximal effect; nearly all actives have a fitted effect of over 35% in size
# FMDV antiviral – High Throughput Screening for Foot and Mouth Disease Virus Antivirals | Potency, µM (top dose mostly 57.9 µM), for inactives: at the highest dose activity change, negative = inhibition, hits mostly inhibitors | 410,000 tested, 1.2% active | AID 1159524, 2015 | FMDV antiviral cell-based qHTS; calls by dose curve; tested in HEK293T cells; further: read-out not given here; potency means the concentration at half of the fitted maximal effect; nearly all actives have a fitted effect of over 45% in size
# Active calls of the source: *; i = inactive; ? = inconclusive; / = not tested or not shown; + = active, no number; [ ] = another dose, or the depositor's remark. Only some compounds are listed: those with a hit (about 6.5% of all), similar ones and a draw of the others. On the % scale 0 is the no-effect control and ±100 the full control effect.
SMILES,Marburg entry inh,Lassa entry inh,VACV Venus inh,HCMV inh,VACV mCherry inh,FMDV antiviral
O=C1c2ccccc2-c2onc3ccc(Oc4ccccc4)c1c23,?,10µM*,209.0%,38.2,33.4%,?
CC(=O)N1CCCN(C(=O)c2ccc3nc(Cc4ccccc4F)oc3c2)CC1,0.0%,4.0%,-10.0%,5.6,i,7.4%
CCOC(=O)c1c(-c2ccccc2)csc1NC(=O)CCN1C(=O)c2ccccc2C1=O,-0.8%,10.0%,-10.2%,22.9,-5.8%,0.8%
CCCCCCCCCCC[N+](C)(C)CC/C=C1/c2ccccc2Sc2ccc(Cl)cc21,/,/,11.2µM*,/,?,?
O=C(c1ccco1)N1CCN(C(=O)c2ccc(-c3cccc(C(F)(F)F)c3)o2)CC1,?,5.01µM*,-8.2%,-23.0,-12.1%,-16.0%
Nc1ccc(Cl)cc1/C(=N\O)c1ccccc1,-21.7%,/,/,/,/,/
COc1ccc(CN2C(=O)C(C)Nc3ncnc(N4CCc5ccccc5C4)c32)cc1 (centres undefined),/,/,-21.0%,-16.9,-23.7%,-23.6%
C[C@H]1COC(=O)[C@H](Cc2ccccc2)NC(=O)[C@@H](C)COC(=O)[C@H](Cc2ccccc2)NC1=O,-12.3%[14.2 µM],/,/,/,/,/
Cc1cccc(C)c1-n1nnnc1C(c1cc2ccccc2o1)N1CCC(n2c(=O)[nH]c3ccccc32)CC1 (centres undefined),/,/,?,-66.6*,?,10µM*
CC1CC(C)CN(CCOCCSc2ccc(Cl)cc2)C1 (centres undefined),7.08µM*,?,-27.2%,0.8,i,20.3%
O=C(Nc1nnc(SCc2ccc(F)cc2)s1)c1ccccn1,?,?,?,-98.5*,?,-9.6%
Cc1ccc(-c2[nH]nc(N)c2N=Nc2ccccc2C)cc1,8.2µM*,?,?,-65.1*,?,3.0%
C=C(c1ccccc1Cl)[n+]1ccccc1,?,-11.8%,?,-60.2*,-26.1%,-12.1%
Cc1cc(C)cc(N2CCn3c2nc2c3c(=O)n(CCc3ccccc3)c(=O)n2C)c1,/,?,-3.5%,8.7,-6.7%,-28.8%
CC1=Nc2cc(C(=O)NCc3ccccc3Cl)ccc2Sc2c(C)ccc(C)c21,?,?,-27.2%,-90.4*,?,-19.1%
Oc1ccc(C[C@H]2CNCCN2CCC23CC4CC(CC(C4)C2)C3)cc1,/,/,?,-32.0,-18.8%,-23.0%
CNC(=S)N/N=C1\C(=O)c2cccc3cccc1c23,-5.1%,-24.2%,-14.1%,-106.4*,i,2.5%
COc1ccc(-c2noc(CCCC(=O)N3CCN(c4cc(C)ccc4C)CC3)n2)cc1,/,/,-7.9%,53.0,-6.4%,13.9%
Cc1nn(-c2nnc(NC3CCCCC3)nn2)c(C)c1Br,3.55µM*,?,-19.2%,82.8,-21.9%,11.1%
Cc1ccc2nc(NC(=O)C3CCN(S(=O)(=O)c4cccnc4)CC3)sc2c1,/,/,-28.4%,-35.4,?,?
C=C1NN(CC2CC2)C(=O)N1c1ccc(OCc2ccccc2)cc1,/,/,-14.4%,/,-25.9%,/
Cc1cccc(CNc2ccnc(-c3ccccc3Cl)n2)c1,/,/,/,/,/,-4.1%
O=C(Nc1ccc(Br)cc1)c1cccc(S(=O)(=O)Nc2ccccn2)c1,?,-24.7%,-17.2%,-19.3,-13.0%,3.5%
O=C(Nc1cccc(-c2cn3ccccc3n2)c1)c1cccc(Cl)c1,?,?,14.1µM*,-32.6,?,?
Cc1cc(=O)[nH]c(N/N=C/c2c(C)nn(-c3ccccc3)c2C)n1,6.4%[46.1 µM],13.0%[46.1 µM],-24.5%,-39.4,-4.5%,-0.7%
O=C1C(=C(O)c2ccccc2)C(=O)c2ccccc21,19.8%,-4.9%,39.0%,38.5,-0.7%,/

# Assay outcomes from PubChem BioAssay.
